Test results reported in the supplement of paper PMC6555819.

Key:
Assay in all cases: PBM binding z-score (relative to random genomic background probes); higher = stronger binding; sequences stand for … in GC…GCGATTGACAGCGTAGAATGAAGG
[1] = test system: RARb homodimer (NR concentration 270 nM)
How it was run: (§1)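 Antibodies against each partner of ligand-free nuclear receptor dimers (one per run) detected binding on custom Agilent 4×180K protein-binding microarrays after 1 h incubation. The double-stranded probes had 34-nt variable regions carrying direct-repeat seeds, single-nucleotide variants, half-site ablations and random human genomic background sequences. Binding z-scores, from regression-normalized fluorescence, use the random background probes as reference.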

[2] = test system: RARg:RXRa (NR concentration 270 nM, RXRa partner concentration 90 nM)
How it was run: as §1

[3] = test system: RARg homodimer (NR concentration 270 nM)
How it was run: as §1

[4] = test system: RXRa DBDmut IVT, anti-RXR (DBD mutation: RXRa K156A/R161A, NR concentration 90 nM)
How it was run: as §1

[5] = test system: RXRa homodimer (NR concentration 180 nM)
How it was run: as §1

[6] = test system: THRa:RXRa (NR concentration 90 nM, RXRa partner concentration 90 nM)
How it was run: as §1

[7] = test system: THRa homodimer (NR concentration 90 nM)
How it was run: as §1

[8] = test system: VDR:RXRa (NR concentration 270 nM, RXRa partner concentration 90 nM)
How it was run: as §1

[9] = test system: VDR homodimer (NR concentration 270 nM)
How it was run: as §1

Row | Sequence | PBM binding z-score [1] | PBM binding z-score [2] | PBM binding z-score [3] | PBM binding z-score [4] | PBM binding z-score [5] | PBM binding z-score [6] | PBM binding z-score [7] | PBM binding z-score [8] | PBM binding z-score [9]
1 | GCTAGTTGGTCAGTAAAAGGTCACAGACCGGTCG | 5.24 | 5.64 | 5.2 | 0.262 | 5.7 | 3.79 | 1.68 | 3.94 | 1.13
2 | TCGAGTAGGTTACCGATGGGGCATTCAGCTTTCT | 0.462 | 1.47 | 0.276 | 0.165 | 0.626 | 0.0793 | -0.771 | 0.0364 | -0.757
3 | TAGCCTAGATCATTGGGCCAGTATAGTACGCATC | -0.608 | -0.554 | -0.194 | -0.443 | -0.398 | -0.832 | -0.488 | -0.685 | -0.283
4 | ATACCAAGGTGATCGTGAGGTCGGTGATACTAAC | 1.4 | 1.58 | 0.586 | -0.0984 | 0.701 | 2.63 | 1.81 | 0.863 | 0.911
5 | CGAACAAGGGCATGAGTTGATAGCAAATGCCGAT | 0.58 | 1.12 | 1.42 | 1.3 | 0.715 | 0.492 | -0.294 | 0.706 | 1.18
6 | CCGACTGCGGCATAAGGTTACCATAAGCCAGCCC | 0.92 | 0.306 | 0.391 | 0.104 | 0.766 | 2.11 | 1.49 | 0.0281 | -0.279
7 | CAAACTAGGTCACAGAGGTCAAATTCCGTGCGTA | 5.28 | 7.51 | 7.97 | 3.34 | 8.2 | 4.68 | 3.09 | 8.11 | 6.96
8 | CTCGAAAGGTCGTTCTCAGGTGAGTATACCAAAC | 2.86 | 5.28 | 3.33 | 3.44 | 4.39 | 4.46 | 1.46 | 3.95 | 2.59
9 | TGTCAAAGTTCAAAGGCAACGTAAGTATCCACAC | 3.66 | 5.59 | 5.84 | 4.29 | 5.06 | 2.12 | -0.708 | 4.26 | 4.02
10 | CCAGACAGGTAAAAGGTAACTCAGTCTGGTACGC | 0.19 | 0.33 | 0.29 | -0.178 | 1.09 | 0.372 | -0.238 | 0.318 | 0.202
11 | CCGAGTGGGGCAGAAAGGTTACCATACCATCCGG | 2.09 | 1.63 | 1.23 | -0.568 | 1.76 | 0.899 | -0.05 | 0.759 | 0.0724
12 | CCTAGCGGGCCAATCTGGGTCACTCAAGGCTTGA | 2.14 | 0.91 | 0.984 | -0.4 | 0.724 | 3.59 | 0.327 | 0.28 | -0.159
13 | ACTAGCAGGCCAAGGGTCACTCTAGATTAGTCCG | 3.64 | 3.81 | 3.34 | 0.668 | 3.3 | 2.32 | -0.0207 | 2.58 | 1.03
14 | GCTGGCAGGCCATTTGGGTCACTCAATGACGGGC | 1.88 | 0.91 | 1.54 | -0.405 | 0.855 | 1.86 | 0.617 | 1 | 0.646
15 | CCTAGCAGGCCAATCTGGGTCATTCAAGGCTTGA | 2.03 | 0.777 | 0.991 | 0.224 | 0.619 | 3.73 | 0.0402 | 1.06 | 0.585
16 | TGAATGAGGTTAAAAATCAGGGAACGTGGCGTCG | 0.129 | 1.38 | 0.835 | 1.26 | 2.24 | 1.67 | -0.0675 | 0.855 | 0.4
17 | CGTCCAAGGTCCTAGGAGGTCAGTGAAGACAGAT | 2.93 | 2.53 | 2.38 | 0.216 | 2.14 | 4.08 | 0.834 | 2.88 | 1.06
18 | CGAACTAGGTCTGAACAGGACAGTGAAGGATGAT | 0.0456 | 0.195 | 0.136 | -0.233 | 0.134 | 0.536 | -0.761 | -0.557 | -0.4
19 | GGAACGAGGGCCTTCGAGTTGATAGCATGGCGAT | -1.03 | -0.45 | -0.368 | 0.207 | -0.125 | 0.262 | -1.24 | -0.0234 | -0.335
20 | GCTAGCAGGCCATTTGGGTCACTAAATGACGGGC | 1.76 | 0.89 | 1.18 | -0.318 | 0.776 | 1.68 | 0.196 | 0.655 | 0.0959
21 | CTCGAAAGGTCGTGCTCAGGTGAGTATACCAAAC | 2.75 | 5.07 | 3.86 | 2.05 | 4.63 | 4.17 | 1.08 | 3.39 | 1.2
22 | AATACAGGGTCATCGTAGACCAGAGTACGCACAG | 3.31 | 5.66 | 5.19 | 3.73 | 6.72 | 3.67 | 1.24 | 5.04 | 4.03
23 | TCAGACATGTGAAGGTAACTCAGGTACGCAGTCG | -0.326 | 0.309 | 0.138 | 1.17 | 0.749 | 0.981 | -0.032 | 0.627 | -0.167
24 | ACTTACGGGTCAACAAGGTTATAGCACGCGTATA | 3.84 | 5.44 | 5.07 | 2.33 | 5.87 | 4.04 | 1.05 | 7.08 | 2.78
25 | GCGACTGGAGCATCAGCAGGTTACCATAACTTAA | -0.0503 | -0.127 | -0.161 | -0.526 | 0.0977 | 0.179 | -0.37 | -0.345 | -0.639
26 | TAGCCTAGGTCATGCGGGCCTGTATAGTGTCGGC | 2.91 | 3.78 | 4.07 | 0.686 | 2.87 | 3.03 | 1.05 | 1.75 | -0.143
